# Source: the supplement of paper PMC9794691
# How the values were obtained:
# Assay in all cases: area under confluence curve of osimertinib + compound combination regimen (DTP regrowth); compare to osimertinib-only DTP control AUC of the same experiment (AUC (confluence x time, arbitrary))
# H1975 = system: H1975
# Method in brief: (§1)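 EGFR-mutant NSCLC lines went into 48-well plates at 20,000–30,000 cells/well in RPMI 1640 with 10% FBS and were kept at 37 °C, 5% CO2. Cells got either the EGFR inhibitor plus a fixed-dose test compound from the start through the persister stage (10–21 days) and then drug-free medium, or the inhibitor alone followed by the test compound. Medium was changed every 3–4 days until wells given only the inhibitor regrew to confluence. The endpoint was the area under the IncuCyte confluence–time curve, calculated in Prism and reported as the median of triplicates where available.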
# HCC2279 = system: HCC2279
# Method in brief: as §1
# HCC2935 = system: HCC2935
# Method in brief: as §1
# HCC4006 = system: HCC4006
# Method in brief: as §1
# HCC827 = system: HCC827
# Method in brief: as §1
# II-18 = system: II-18
# Method in brief: as §1
# PC9 = conditions: test compound dose 1000 nM
# Method in brief: as §1
# [1] = test compound dose 1000 nM, dosing schedule: sequential, osimertinib-only DTP control AUC in same experiment: 15943, DMSO control AUC in same experiment: 20657
# [2] = test compound dose 1000 nM, dosing schedule: upfront, osimertinib-only DTP control AUC in same experiment: 27804, DMSO control AUC in same experiment: 20657
# [3] = test compound dose 1000 nM, dosing schedule: sequential, osimertinib-only DTP control AUC in same experiment: 6271, DMSO control AUC in same experiment: 13875
# [4] = test compound dose 1000 nM, dosing schedule: upfront, osimertinib-only DTP control AUC in same experiment: 10360, DMSO control AUC in same experiment: 13875
# [5] = test compound dose 1000 nM, dosing schedule: sequential, osimertinib-only DTP control AUC in same experiment: 19238, DMSO control AUC in same experiment: 16638
# [6] = test compound dose 1000 nM, dosing schedule: upfront, osimertinib-only DTP control AUC in same experiment: 21234, DMSO control AUC in same experiment: 16638
# [7] = test compound dose 1000 nM, dosing schedule: sequential, osimertinib-only DTP control AUC in same experiment: 8266, DMSO control AUC in same experiment: 27404
# [8] = test compound dose 1000 nM, dosing schedule: upfront, osimertinib-only DTP control AUC in same experiment: 13929, DMSO control AUC in same experiment: 27404
# [9] = test compound dose 1000 nM, dosing schedule: sequential, osimertinib-only DTP control AUC in same experiment: 21014, DMSO control AUC in same experiment: 18482
# [10] = test compound dose 1000 nM, dosing schedule: upfront, osimertinib-only DTP control AUC in same experiment: 27084, DMSO control AUC in same experiment: 18482
smiles,measurement,setting,value
COc1nnc2ccc(N3CCC(c4ccc(OCCN5CCN(C)C(=O)[C@H]5C)cc4)CC3)nn12 + C=CC(=O)Nc1cc(Nc2nccc(-c3cn(C)c4ccccc34)n2)c(OC)cc1N(C)CCN(C)C [osimertinib],area under confluence curve,"H1975; test compound dose 300 nM, dosing schedule: sequential, osimertinib-only DTP control AUC in same experiment: 12533, DMSO control AUC in same experiment: 14522",3520
same,area under confluence curve,"H1975; test compound dose 300 nM, dosing schedule: upfront, osimertinib-only DTP control AUC in same experiment: 18969, DMSO control AUC in same experiment: 14522",15900
same,area under confluence curve,"HCC2279; test compound dose 300 nM, dosing schedule: sequential, osimertinib-only DTP control AUC in same experiment: 5698, DMSO control AUC in same experiment: 27284",2470
same,area under confluence curve,"HCC2279; test compound dose 300 nM, dosing schedule: upfront, osimertinib-only DTP control AUC in same experiment: 30623, DMSO control AUC in same experiment: 27284",13900
same,area under confluence curve,"HCC2935; test compound dose 300 nM, dosing schedule: sequential, osimertinib-only DTP control AUC in same experiment: 9121, DMSO control AUC in same experiment: 11459",2580
same,area under confluence curve,"HCC2935; test compound dose 300 nM, dosing schedule: upfront, osimertinib-only DTP control AUC in same experiment: 12748, DMSO control AUC in same experiment: 11459",4310
same,area under confluence curve,"HCC4006; test compound dose 30 nM, dosing schedule: sequential, osimertinib-only DTP control AUC in same experiment: 14882, DMSO control AUC in same experiment: 10921",6680
same,area under confluence curve,"HCC4006; test compound dose 30 nM, dosing schedule: upfront, osimertinib-only DTP control AUC in same experiment: 18913, DMSO control AUC in same experiment: 10921",5730
same,area under confluence curve,"HCC827; test compound dose 300 nM, dosing schedule: sequential, osimertinib-only DTP control AUC in same experiment: 18675, DMSO control AUC in same experiment: 48895",4180
same,area under confluence curve,"HCC827; test compound dose 300 nM, dosing schedule: upfront, osimertinib-only DTP control AUC in same experiment: 25542, DMSO control AUC in same experiment: 48895",12300
same,area under confluence curve,"II-18; test compound dose 30 nM, dosing schedule: sequential, osimertinib-only DTP control AUC in same experiment: 16416, DMSO control AUC in same experiment: 18996",4370
same,area under confluence curve,"II-18; test compound dose 30 nM, dosing schedule: upfront, osimertinib-only DTP control AUC in same experiment: 18996, DMSO control AUC in same experiment: 18996",14400
Cc1cc2ncnn2cc1Nc1ncc2c(n1)n(C1CCOCC1)c(=O)n2C + C=CC(=O)Nc1cc(Nc2nccc(-c3cn(C)c4ccccc34)n2)c(OC)cc1N(C)CCN(C)C [osimertinib],area under confluence curve,"PC9; dosing schedule: sequential, osimertinib-only DTP control AUC in same experiment: 15044, DMSO control AUC in same experiment: 30604",10500
same,area under confluence curve,"PC9; dosing schedule: upfront, osimertinib-only DTP control AUC in same experiment: 20672, DMSO control AUC in same experiment: 30604",12700
CCc1cc2c(cc1N1CCC(N3CCOCC3)CC1)C(C)(C)c1[nH]c3cc(C#N)ccc3c1C2=O [Alectinib] + C=CC(=O)Nc1cc(Nc2nccc(-c3cn(C)c4ccccc34)n2)c(OC)cc1N(C)CCN(C)C [osimertinib],area under confluence curve,"PC9; dosing schedule: sequential, osimertinib-only DTP control AUC in same experiment: 15001, DMSO control AUC in same experiment: 22064",12500
same,area under confluence curve,"PC9; dosing schedule: upfront, osimertinib-only DTP control AUC in same experiment: 24924, DMSO control AUC in same experiment: 22064",10800
CCN(c1cc(-c2ccc(CN3CCOCC3)cc2)cc(C(=O)NCc2c(C)cc(C)[nH]c2=O)c1C)C1CCOCC1 [Tazemetostat] + C=CC(=O)Nc1cc(Nc2nccc(-c3cn(C)c4ccccc34)n2)c(OC)cc1N(C)CCN(C)C [osimertinib],area under confluence curve,"PC9; dosing schedule: sequential, osimertinib-only DTP control AUC in same experiment: 14030, DMSO control AUC in same experiment: 30326",11100
same,area under confluence curve,"PC9; dosing schedule: upfront, osimertinib-only DTP control AUC in same experiment: 20885, DMSO control AUC in same experiment: 30326",16200
C[C@@H](Nc1cc(F)cc(F)c1)c1cc(C(=O)N(C)C)cc2c(=O)cc(N3CCOCC3)oc12 + C=CC(=O)Nc1cc(Nc2nccc(-c3cn(C)c4ccccc34)n2)c(OC)cc1N(C)CCN(C)C [osimertinib],area under confluence curve,H1975; [1],8220
same,area under confluence curve,H1975; [2],13700
same,area under confluence curve,"HCC2279; test compound dose 1000 nM, dosing schedule: sequential, osimertinib-only DTP control AUC in same experiment: 21824, DMSO control AUC in same experiment: 29252",8080
same,area under confluence curve,"HCC2279; test compound dose 1000 nM, dosing schedule: upfront, osimertinib-only DTP control AUC in same experiment: 43517, DMSO control AUC in same experiment: 29252",21600
same,area under confluence curve,HCC2935; [3],5860
same,area under confluence curve,HCC2935; [4],5800
same,area under confluence curve,HCC4006; [5],10300
same,area under confluence curve,HCC4006; [6],5440
same,area under confluence curve,HCC827; [7],3540
same,area under confluence curve,HCC827; [8],3910
same,area under confluence curve,II-18; [9],12100
same,area under confluence curve,II-18; [10],10200
CCn1nc(C2CCN(C(=O)CCO)CC2)nc1-c1cnc(N)c(-c2nnc(C(C)(C)C)o2)n1 + C=CC(=O)Nc1cc(Nc2nccc(-c3cn(C)c4ccccc34)n2)c(OC)cc1N(C)CCN(C)C [osimertinib],area under confluence curve,H1975; [1],6780
same,area under confluence curve,H1975; [2],13600
same,area under confluence curve,"HCC2279; test compound dose 1000 nM, dosing schedule: sequential, osimertinib-only DTP control AUC in same experiment: 11520, DMSO control AUC in same experiment: 9426",11600
same,area under confluence curve,"HCC2279; test compound dose 1000 nM, dosing schedule: upfront, osimertinib-only DTP control AUC in same experiment: 21942, DMSO control AUC in same experiment: 9426",16800
same,area under confluence curve,HCC2935; [3],6130
same,area under confluence curve,HCC2935; [4],4470
same,area under confluence curve,HCC4006; [5],16700
same,area under confluence curve,HCC4006; [6],5320
same,area under confluence curve,HCC827; [7],7050
same,area under confluence curve,HCC827; [8],11000
same,area under confluence curve,II-18; [9],11100
same,area under confluence curve,II-18; [10],4500
same,area under confluence curve,"PC9; dosing schedule: sequential, osimertinib-only DTP control AUC in same experiment: 12535, DMSO control AUC in same experiment: 43316",3140
same,area under confluence curve,"PC9; dosing schedule: sequential, osimertinib-only DTP control AUC in same experiment: 15163, DMSO control AUC in same experiment: 28684",9440
same,area under confluence curve,"PC9; dosing schedule: upfront, osimertinib-only DTP control AUC in same experiment: 15354, DMSO control AUC in same experiment: 43316",5490
same,area under confluence curve,"PC9; dosing schedule: upfront, osimertinib-only DTP control AUC in same experiment: 21337, DMSO control AUC in same experiment: 28684",15400
